Results from PubChem BioAssay (NCATS).
“And” between values parts separate entries of the source, which are not always exact repeats. Equal values may be shown once. Records with an inconclusive call do not appear. More than one record can exist for a structure, and the calls need not agree. Values without a mark were called inactive. The source made the active and inactive calls. The call rests on the fitted dose curve; in most records, active means well fitted inhibition curve with a large enough effect; inconclusive means small, poorly fitted or top-dose-only effect; inactive means flat fitted curve, though single readings scatter.

Each compound was assayed on HaCat (assay: Cytotoxic Profiling of Annotated Libraries Using Quantitative High-Throughput Screening (AID 1296008; further: nearly all actives have a fitted effect of over 60% in size)). Settings: Five cell lines viability, CellTiter-Glo ATP luminescence, 48-72 h; max response: hits give low values.
Method in brief: (§1)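 Compounds were pin-transferred onto cells and incubated 48 or 72 hr at 37 degree Celsius, 95% humidity. CellTiter-Glo was added, plates sat 10 min at room temperature, then ATP-coupled luminescence was imaged as the viability read-out.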
On the % scale 0 is the no-effect control and ±100 the full control effect; potency means the concentration at half of the fitted maximal effect.

Row | Structure (SMILES) | outcome | max response | Potency
1 | C[C@H](Cn1cnc2c(N)ncnc21)OCP(=O)(O)O | inactive | – | –
2 | N[C@@H](Cc1cc(I)c(Oc2cc(I)c(O)c(I)c2)c(I)c1)C(=O)O | inactive | -2.11% | –
3 | COc1ccccc1N1CCN(CCN(C(=O)C2CCCCC2)c2ccccn2)CC1 | – | 1.26% and -29.9% | –
4 | CNC[C@H](O)c1ccc(O)c(O)c1 | – | -1.14% and -13.4% | –
5 | Nc1ncn([C@H]2C[C@H](O)[C@@H](CO)O2)c(=O)n1 | inactive | – | –
6 | Cc1cc(=O)oc2cc(O)ccc12 | – | 1.05% and -3.2% | –
7 | O=C(NOCC1CC1)c1ccc(F)c(F)c1Nc1ccc(I)cc1Cl | – | -17.9% | 26600 nM (active)
8 | Nc1ccc(S(N)(=O)=O)cc1 | inactive | – | –
9 | C[C@@H](N)C1CCC(C(=O)Nc2ccncc2)CC1 (stereo not given in full) | inactive | – | –
10 | CCCCc1ccc2nc(NC(=O)OC)[nH]c2c1 | inactive | 3.13% | –
11 | COc1cc(OC)c(C(=O)CCCN2CCCC2)c(OC)c1 | – | 4.83% and -3.89% | –
12 | Cc1nc(Nc2ncc(C(=O)Nc3c(C)cccc3Cl)s2)cc(N2CCN(CCO)CC2)n1 | – | – | 944 nM (active)
13 | CN1CCC(=C2c3ccccc3CCc3sccc32)CC1 | inactive | – | –
14 | CCN(CC)CCOc1ccc(Cc2ccccc2)cc1 | inactive | -17.2% | –
15 | CCOC(=O)c1c(C)n(C)c2ccc(O)cc12 | inactive | 4.97% | –
16 | Cc1cc(=O)c2c(O)c3c(O)cc(=O)c4c3c3c(cc(O)c1c23)C(C)(C)C=4O | inactive | – | 1300 nM (active)
17 | Nc1ccn([C@@H]2O[C@H](CO)[C@@H](O)C2O)c(=O)n1 (stereo not given in full) | inactive | – | –
18 | O=C(O)c1cccnc1Nc1cccc(C(F)(F)F)c1 | inactive | 1.64% | –
19 | CCC(C)(Oc1ccc(C2(c3ccc(OC(C)(CC)C(=O)O)cc3)CCCCC2)cc1)C(=O)O (stereo not given) | inactive | – | –
20 | CC1Cc2ccccc2N1NC(=O)c1ccc(Cl)c(S(N)(=O)=O)c1 (stereo not given) | inactive | -11.1% | –

Row | Structure (SMILES) | outcome | max response | Potency
21 | CCOc1cc(CC(=O)N[C@@H](CC(C)C)c2ccccc2N2CCCCC2)ccc1C(=O)O | inactive | – | –
22 | Cc1ccc(C(=O)c2cc(O)c(O)c([N+](=O)[O-])c2)cc1 | inactive | -18.7% | –
23 | Cc1nccn1CC1CCc2c(c3ccccc3n2C)C1=O (stereo not given) | inactive | -3.6% and 4.03% | –
24 | CC(S)C(=O)NCC(=O)O (stereo not given) | inactive | -2.01% | –
25 | COCCCOc1ccnc(CS(=O)c2nc3ccccc3[nH]2)c1C (stereo not given) | inactive; activator | -2% | –
26 | CC(C)c1ccc2oc3nc(N)c(C(=O)O)cc3c(=O)c2c1 | inactive | -17.6% | –
27 | COc1cc2c(cc1OC)C1CC(=O)C(CC(C)C)CN1CC2 (stereo not given) | inactive | – | –
28 | CNC[C@@H](O)[C@@H](O)[C@H](O)[C@H](O)CO | inactive | – | –
29 | Cc1ccc(Nc2nccc(N(C)c3ccc4c(C)n(C)nc4c3)n2)cc1S(N)(=O)=O | inactive | -13.5% and -50.9% | –
30 | O=C(NCCO[N+](=O)[O-])c1cccnc1 | inactive | 4.19% | –
31 | CC1(C)NC(=O)N(c2ccc([N+](=O)[O-])c(C(F)(F)F)c2)C1=O | inactive | -0.412% | –
32 | Clc1ccc2c(N3CCN(CCCN4CCN(c5ccnc6cc(Cl)ccc56)CC4)CC3)ccnc2c1 | inactive | – | –
33 | Oc1ccc(OCc2ccccc2)cc1 | – | -14% and -4.74% | –
34 | Cc1ccc(NC(=O)c2ccc(CN3CCN(C)CC3)cc2)cc1Nc1nccc(-c2cccnc2)n1 | inactive | – | –
35 | NC(=O)Cc1cccc(C(=O)c2ccccc2)c1N | inactive | -6.4% | –
36 | c1cnc2cc3c(cc2n1)C1CNCC3C1 | inactive | 2.53% | –
37 | c1ccc2[nH]c(-c3cscn3)nc2c1 | inactive | -3.12% | –
38 | OC(CN1CCN(c2cccc(Cl)c2)CC1)C(c1ccccc1)c1ccccc1 (stereo not given) | – | -65.8% and -1.92% | –
39 | Nc1nc(OCc2ccccc2)c2[nH]cnc2n1 | inactive | – | –

The compounds below were run on KB-3-1 in the same assay as above. Settings: Five cell lines viability, CellTiter-Glo ATP luminescence, 48-72 h; max response: hits give low values.
Method in brief: as §1

Row | Structure (SMILES) | outcome | max response | Potency
40 | C[C@H](Cn1cnc2c(N)ncnc21)OCP(=O)(O)O | inactive | – | –
41 | N[C@@H](Cc1cc(I)c(Oc2cc(I)c(O)c(I)c2)c(I)c1)C(=O)O | inactive | -0.982% and 2.52% | –
42 | COc1ccccc1N1CCN(CCN(C(=O)C2CCCCC2)c2ccccn2)CC1 | – | -8.11% and 2.92% | –
43 | CNC[C@H](O)c1ccc(O)c(O)c1 | – | 2.62% | –
44 | Nc1ncn([C@H]2C[C@H](O)[C@@H](CO)O2)c(=O)n1 | inactive | 9.32% | –
45 | Cc1cc(=O)oc2cc(O)ccc12 | – | 2.35% and 1.97% | –
46 | Nc1ccc(S(N)(=O)=O)cc1 | – | 4.1% and 2.9% | –
47 | C[C@@H](N)C1CCC(C(=O)Nc2ccncc2)CC1 (stereo not given in full) | – | -5.62% | –
48 | CCCCc1ccc2nc(NC(=O)OC)[nH]c2c1 | – | – | 23.5 nM (active)
49 | COc1cc(OC)c(C(=O)CCCN2CCCC2)c(OC)c1 | – | -2.3% and 3.48% | –
50 | Cc1nc(Nc2ncc(C(=O)Nc3c(C)cccc3Cl)s2)cc(N2CCN(CCO)CC2)n1 | – | -28.1% | –
51 | CN1CCC(=C2c3ccccc3CCc3sccc32)CC1 | – | -12.2% and -19.3% | –
52 | CCN(CC)CCOc1ccc(Cc2ccccc2)cc1 | – | -7.39% and -3.92% | –
53 | CCOC(=O)c1c(C)n(C)c2ccc(O)cc12 | – | -7.66% and 1.23% | –
54 | Cc1cc(=O)c2c(O)c3c(O)cc(=O)c4c3c3c(cc(O)c1c23)C(C)(C)C=4O | – | – | 11.6 µM (active) and 23.5 µM (active)
55 | Nc1ccn([C@@H]2O[C@H](CO)[C@@H](O)C2O)c(=O)n1 (stereo not given in full) | inactive | 21.2% | –
56 | O=C(O)c1cccnc1Nc1cccc(C(F)(F)F)c1 | – | 5.86% and -3.77% | –
57 | CCC(C)(Oc1ccc(C2(c3ccc(OC(C)(CC)C(=O)O)cc3)CCCCC2)cc1)C(=O)O (stereo not given) | inactive | -0.0453% and 5.37% | –
58 | CC1Cc2ccccc2N1NC(=O)c1ccc(Cl)c(S(N)(=O)=O)c1 (stereo not given) | – | -19.1% and -17.8% and -4.71% | –

Row | Structure (SMILES) | outcome | max response | Potency
59 | CCOc1cc(CC(=O)N[C@@H](CC(C)C)c2ccccc2N2CCCCC2)ccc1C(=O)O | inactive | 4.6% | –
60 | Cc1nccn1CC1CCc2c(c3ccccc3n2C)C1=O (stereo not given) | inactive | -3.61% and -19.2% | –
61 | CC(S)C(=O)NCC(=O)O (stereo not given) | – | 5.7% | –
62 | COCCCOc1ccnc(CS(=O)c2nc3ccccc3[nH]2)c1C (stereo not given) | inactive | -10% | –
63 | CC(C)c1ccc2oc3nc(N)c(C(=O)O)cc3c(=O)c2c1 | inactive | -4.86% | –
64 | COc1cc2c(cc1OC)C1CC(=O)C(CC(C)C)CN1CC2 (stereo not given) | – | -0.991% | –
65 | CNC[C@@H](O)[C@@H](O)[C@H](O)[C@H](O)CO | – | 5.74% | –
66 | Cc1ccc(Nc2nccc(N(C)c3ccc4c(C)n(C)nc4c3)n2)cc1S(N)(=O)=O | – | -14.3% and -5.07% and -20.5% | –
67 | O=C(NCCO[N+](=O)[O-])c1cccnc1 | inactive | – | –
68 | CC1(C)NC(=O)N(c2ccc([N+](=O)[O-])c(C(F)(F)F)c2)C1=O | – | 2.37% and -24.9% | –
69 | Clc1ccc2c(N3CCN(CCCN4CCN(c5ccnc6cc(Cl)ccc56)CC4)CC3)ccnc2c1 | – | 3.7% | –
70 | Oc1ccc(OCc2ccccc2)cc1 | inactive | 45.1% | –
71 | Cc1ccc(NC(=O)c2ccc(CN3CCN(C)CC3)cc2)cc1Nc1nccc(-c2cccnc2)n1 | – | -0.677% and -9.97% and -10.5% | –
72 | NC(=O)Cc1cccc(C(=O)c2ccccc2)c1N | – | -8.75% | –
73 | c1cnc2cc3c(cc2n1)C1CNCC3C1 | inactive | 3.64% and -1.73% | –
74 | c1ccc2[nH]c(-c3cscn3)nc2c1 | – | -14.9% and 2.26% | –
75 | OC(CN1CCN(c2cccc(Cl)c2)CC1)C(c1ccccc1)c1ccccc1 (stereo not given) | – | -12.1% and -1.2% | –
76 | Nc1nc(OCc2ccccc2)c2[nH]cnc2n1 | – | 5.98% | –
